PubChem BioAssay (NCI)
About 83,000 compounds went through this panel and 20% of them were active in at least one assay; those are over-represented in the sample as a whole.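 Interpretation: 100, growth as untreated; towards 0, rising growth inhibition; 0, no net growth; 0 to -100, cell death. Compounds scoring below 10 were considered active.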 Unmarked numbers belong to inactive results. The source made the active and inactive calls.

Experiments:
Assay in all cases: NCI-60 one-dose screen, 48 h (100 = growth as untreated, 0 = no growth, -100 = all killed)
[1] = test system: NCI-H23 lung; conditions: 10 µM unless noted
[2] = test system: NCI-H226 lung; conditions: 10 µM unless noted
[3] = test system: NCI-H322M lung; conditions: 10 µM unless noted
[4] = test system: NCI-H460 lung; conditions: 10 µM unless noted
[5] = test system: HOP-92 NSCLC; conditions: 10 µM unless noted
[6] = test system: NCI-H522 lung; conditions: 10 µM unless noted
[7] = test system: A549/ATCC NSCLC; conditions: 10 µM unless noted
[8] = test system: 786-0 renal; conditions: 10 µM unless noted
[9] = test system: COLO 205 colon; conditions: 10 µM unless noted
[10] = test system: DU-145 prostate; conditions: 10 µM unless noted
[11] = test system: K-562 leukemia; conditions: 10 µM unless noted
[12] = test system: MALME-3M melanoma; conditions: 10 µM unless noted
[13] = test system: MDA-MB-231 breast; conditions: 10 µM unless noted
[14] = test system: RXF 393 renal; conditions: 10 µM unless noted
[15] = test system: SF-268 CNS; conditions: 10 µM unless noted
[16] = test system: SF-295 CNS; conditions: 10 µM unless noted
[17] = test system: SF-539 CNS; conditions: 10 µM unless noted
[18] = test system: UACC-257 melanoma; conditions: 10 µM
[19] = test system: M14 melanoma; conditions: 10 µM unless noted

SMILES	growth [1]	growth [2]	growth [3]	growth [4]	growth [5]	growth [6]	growth [7]	growth [8]	growth [9]	growth [10]	growth [11]	growth [12]	growth [13]	growth [14]	growth [15]	growth [16]	growth [17]	growth [18]	growth [19]
NC(=S)N/N=C(/C=C/c1cn(-c2ccccc2)nc1-c1ccc(Cl)cc1)c1cc2ccccc2oc1=O	46.5%	62.2%	60%	18.3%	70.2%	46.9%	41.4%	58.1%	38.1%	57.7%	20.8%	71.2%	48.9%	106%	52.9%	25.2%	51.1%	76.3%	54.1%
C/C(=C(/c1ccc(O)cc1)c1ccc(OCCN2CCCCCC2)cc1)c1ccccc1	45.5%	75.7%	67%	19.2%	45%	65.6%	56.7%	35.5%	-86.5% (active)	74.3%		2.85% (active)	43.1%	26%	71.3%	44%	10.7%	-27% (active)	-3.91% (active)
COc1ccc(N)cc1C(=O)Nc1cccc(-c2cc(=O)c3c(OC)c(OC)c(OC)cc3o2)c1	63.7%	61.7%	72.5%	61.5%	8.78% (active)	60.5%	69.3%	53.8%	84.7%	59.1%	46.6%	89.4%	60.2%	50.4%	68.3%	63.8%	64.4%	98.9%	
CN(C)c1ccc(/C=N/Nc2nc(N/N=C/c3ccc(N(C)C)cc3)nc(N3CCOCC3)n2)cc1	99.3%	93.5%	100%	16.7%	109%	98.9%	74.9%	84.6%	108%	92.7%	6.35% (active)	114%	99.5%	93.1%	97.8%	13.8%	96.7%	103%	103%
C=C1C(=O)O[C@@H]2C[C@@H](C)CCC(=O)[C@](C)(OC(C)=O)C[C@H](OC(=O)/C(C)=C\C)[C@@H]12	70.6%	104%	102%	97.3%	80%	11.8%	87.7%	90.8%	28.6%	37.2%		85.5%	50.4%	51.3%	96.1%	97.5%	72.3%	73.4%	82.4%
CC1OC(O[C@@H]2[C@H](O)C(CO)OC(O[C@H]3COC(O[C@H]4CC[C@]5(C)[C@H]6CC[C@]78OC[C@@]9(CCC(C)(C)C[C@H]97)[C@H](O)C[C@@]8(C)[C@]6(C)CC[C@H]5C4(C)C)[C@@H](OC4OC(CO)[C@@H](O)[C@@H](O)[C@@H]4O)[C@@H]3O)[C@H]2OC2OC[C@@H](O)[C@@H](O)[C@@H]2O)[C@@H](O)[C@@H](O)[C@H]1O (stereo partly drawn)	-62.7% (active)	-40% (active)	-78.2% (active)	-65.2% (active)	-39.3% (active)	-72.4% (active)	-67.7% (active)	-80.9% (active)	-74.5% (active)	-79.7% (active)		-70.6% (active)	-72.2% (active)	-92% (active)	-65.9% (active)	-92.3% (active)	-80.5% (active)	-76.2% (active)	-80.7% (active)
CCN(CC)CCN1C(=O)c2c(c3c4cccnc4[nH]c3c3ccc4ccccc4c23)C1=O	60.3%	79.4%	76.7%	13.8%	91.9%	65.4%	60%	60.9%	72.1%	54.7%	18.7%	86.7%	89.7%	78.8%	50.3%	35.4%	76.5%	98.2%	61.1%
O=C(Cn1cc(CN2C(=O)c3ccc([N+](=O)[O-])cc3C2=O)nn1)Nc1ccccc1Br	98.1%	104%	98.2%	108%	114%	102%	108%	107%	117%	113%	98.5%	99.5%	103%	119%	106%	108%	107%	106%	101%
